Reference: ChEMBL document CHEMBL2218924, “A broad activity screen in support of a chemogenomic map for kinase signalling research and drug discovery” (Biochem J, 2013)

These molecules were tested against Myosin light chain kinase, smooth muscle (Homo sapiens) (UniProt Q15746). Details: at 1 µM.
Sequence of Myosin light chain kinase, smooth muscle (Homo sapiens) (Q15746 whole entry): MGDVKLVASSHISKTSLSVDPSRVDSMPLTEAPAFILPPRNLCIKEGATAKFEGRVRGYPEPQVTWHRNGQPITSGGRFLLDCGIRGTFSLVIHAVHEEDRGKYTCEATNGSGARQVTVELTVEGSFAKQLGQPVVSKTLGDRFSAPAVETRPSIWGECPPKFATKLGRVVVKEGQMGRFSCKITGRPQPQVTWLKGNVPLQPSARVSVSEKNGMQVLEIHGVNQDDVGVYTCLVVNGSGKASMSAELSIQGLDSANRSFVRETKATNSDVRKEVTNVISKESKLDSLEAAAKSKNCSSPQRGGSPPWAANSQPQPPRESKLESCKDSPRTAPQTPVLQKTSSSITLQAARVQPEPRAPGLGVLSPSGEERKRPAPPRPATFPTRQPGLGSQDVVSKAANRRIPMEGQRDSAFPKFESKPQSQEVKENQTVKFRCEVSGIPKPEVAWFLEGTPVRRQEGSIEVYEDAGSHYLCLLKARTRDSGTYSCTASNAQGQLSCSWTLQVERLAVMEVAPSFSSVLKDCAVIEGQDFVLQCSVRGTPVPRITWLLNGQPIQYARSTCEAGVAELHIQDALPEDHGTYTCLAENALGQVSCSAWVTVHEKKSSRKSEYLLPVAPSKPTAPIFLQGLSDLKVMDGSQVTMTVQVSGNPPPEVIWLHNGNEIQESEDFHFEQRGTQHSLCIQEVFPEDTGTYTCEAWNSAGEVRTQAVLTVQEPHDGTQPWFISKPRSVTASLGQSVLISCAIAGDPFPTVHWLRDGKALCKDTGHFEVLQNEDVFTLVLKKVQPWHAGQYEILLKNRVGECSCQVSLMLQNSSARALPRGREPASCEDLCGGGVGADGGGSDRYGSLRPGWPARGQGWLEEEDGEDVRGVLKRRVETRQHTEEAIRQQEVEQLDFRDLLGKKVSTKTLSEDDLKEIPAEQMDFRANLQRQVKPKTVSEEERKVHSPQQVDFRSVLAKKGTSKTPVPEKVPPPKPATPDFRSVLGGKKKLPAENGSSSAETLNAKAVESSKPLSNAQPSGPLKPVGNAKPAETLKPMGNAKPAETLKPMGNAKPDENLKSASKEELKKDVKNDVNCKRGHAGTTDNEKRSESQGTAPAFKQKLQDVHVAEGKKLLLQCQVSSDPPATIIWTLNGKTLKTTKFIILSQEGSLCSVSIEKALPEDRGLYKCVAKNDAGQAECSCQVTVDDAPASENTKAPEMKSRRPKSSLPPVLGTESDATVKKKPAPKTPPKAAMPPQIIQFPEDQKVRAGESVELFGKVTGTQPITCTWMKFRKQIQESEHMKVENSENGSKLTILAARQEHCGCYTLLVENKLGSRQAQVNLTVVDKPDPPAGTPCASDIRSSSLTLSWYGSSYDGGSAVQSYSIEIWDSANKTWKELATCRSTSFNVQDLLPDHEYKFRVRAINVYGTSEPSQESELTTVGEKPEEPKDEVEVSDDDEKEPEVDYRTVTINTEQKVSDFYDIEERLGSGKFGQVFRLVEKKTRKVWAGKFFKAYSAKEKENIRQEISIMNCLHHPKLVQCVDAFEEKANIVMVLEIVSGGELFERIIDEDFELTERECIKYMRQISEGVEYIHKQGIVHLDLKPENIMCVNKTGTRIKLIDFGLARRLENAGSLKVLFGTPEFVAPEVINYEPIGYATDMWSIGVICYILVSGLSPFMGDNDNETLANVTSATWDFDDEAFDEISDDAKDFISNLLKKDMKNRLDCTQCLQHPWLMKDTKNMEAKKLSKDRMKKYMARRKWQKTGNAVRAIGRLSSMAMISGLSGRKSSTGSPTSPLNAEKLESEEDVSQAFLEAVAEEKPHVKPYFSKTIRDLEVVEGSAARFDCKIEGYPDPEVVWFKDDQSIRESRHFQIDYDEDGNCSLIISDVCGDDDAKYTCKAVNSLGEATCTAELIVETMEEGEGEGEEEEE

| SMILES | residual activity [%] |
| --- | --- |
| N#C/C(=C(\N)Sc1ccc(N)cc1)c1ccccc1C(F)(F)F | 95 |
| CO[C@H]1C[C@@H]2CC[C@@H](C)[C@@](O)(O2)C(=O)C(=O)N2CCCC[C@H]2C(=O)O[C@H]([C@H](C)C[C@@H]2CC[C@@H](O)[C@H](OC)C2)CC(=O)[C@H](C)/C=C(\C)[C@@H](O)[C@@H](OC)C(=O)[C@H](C)C[C@H](C)/C=C/C=C/C=C/1C | 75 |
| Cc1nc(-c2ccccc2)c(-c2ccncc2)o1 | 106 |
| CC(=O)c1ccc(N2CCOCC2)cc1O | 83 |
| Cc1nc2cc3nc(-c4cccs4)cnc3cc2n1C | 82 |
| Nc1n[nH]c2nnc(-c3c(-c4ccccc4)nn4ccccc34)cc12 | 113 |
| CCN(CC)CCCCN1c2ccccc2Oc2ccc(Cl)cc21 | 79 |
| Cn1cnc2cc3c(Nc4cccc(Br)c4)ncnc3cc21 | 74 |
| CO[C@H]1[C@@H](OC)C[C@H](C)[C@@H](OC)C2=CC(=O)C=C(NC(=O)/C(C)=C/C=C/[C@H](OC)[C@@H](OC(N)=O)/C(C)=C/[C@@H]1C)C2=O | 98 |
| CN(C)c1ccc(/C=C2\C(=O)Nc3ccccc32)cc1 | 77 |
| COc1ccc(S(=O)(=O)N(CCO)c2ccccc2CN(C)C/C=C/c2ccc(Cl)cc2)cc1 | 97 |
| O=Nc1c(-c2c(O)[nH]c3ccccc23)[nH]c2ccccc12 | 46 |
| O=C1NC(=O)/C(=C/c2ccc3c(c2)OC(F)(F)O3)S1 | 77 |
| COc1cc2ncnc(N3CCN(C(=O)Nc4ccc(Oc5ccccc5)cc4)CC3)c2cc1OC | 77 |
| Oc1ccc(-c2nc(-c3ccc(F)cc3)c(-c3ccncc3)[nH]2)cc1 | 111 |
| N#Cc1cnc2cnc(NCc3cccnc3)cc2c1Nc1ccc(F)c(Cl)c1 | 69 |
| CNc1cc2c(Nc3cccc(Br)c3)ncnc2cn1 | 55 |
| O=C1NC(=O)c2cc(Nc3ccc(F)cc3)c(Nc3ccc(F)cc3)cc21 | 55 |

| SMILES | residual activity [%] |
| --- | --- |
| COc1cccc(-c2cc(=O)c3ccccc3o2)c1N | 107 |
| Cc1cccc(-c2[nH]c(C(C)(C)C)nc2-c2ccc3c(c2)OCO3)n1 | 84 |
| c1ccc(-c2n[nH]c3c2oc2ccccc23)cc1 | 66 |
| Ic1cccc(CSc2nnc(-c3ccncc3)o2)c1 | 84 |
| CO[C@@H]1[C@H](N(C)C(=O)c2ccccc2)C[C@H]2O[C@]1(C)n1c3ccccc3c3c4c(c5c6ccccc6n2c5c31)C(=O)NC4 | 13 |
| NC(=O)c1ccc2[nH]c(-c3ccc(Oc4ccc(Cl)cc4)cc3)nc2c1 | 93 |
| O=C1Nc2cc(Br)ccc2/C1=C1/Nc2ccccc2/C1=N\O | 25 |
| COc1cc2ncnc(Nc3ccc(Oc4ccccc4)cc3)c2cc1OC | 72 |
| CCOc1cc2ncnc(Nc3cccc(Br)c3)c2cc1OCC | 69 |
| O=c1cc(-c2cccc3c2Sc2ccccc2S3)oc(N2CCOCC2)c1 | 114 |
| c1ccc2c(-c3ccncc3)c[nH]c2c1 | 72 |
| Nc1cccc(-c2cc3c(Oc4cccc(O)c4)ncnc3[nH]2)c1 | 85 |
| Nc1nc(Nc2ccc(S(N)(=O)=O)cc2)nn1C(=S)Nc1c(F)cccc1F | 79 |
| CC(C)n1cnc2c(NCc3ccccc3)nc(NCCCO)nc21 | 93 |
| O=C1NC(=O)/C(=C\c2ccc3nccnc3c2)S1 | 81 |
| O=C(O)c1ccc2c3c1cccc3c(=O)n1c3ccccc3nc21 | 88 |
| COc1cc2ncnc(Nc3ccc(O)c(Br)c3)c2cc1OC | 71 |

Each molecule was assayed against Myosin light chain kinase, smooth muscle (Homo sapiens) (UniProt Q15746). Details: at 10 µM.

| SMILES | residual activity [%] |
| --- | --- |
| N#C/C(=C(\N)Sc1ccc(N)cc1)c1ccccc1C(F)(F)F | 75 |
| CO[C@H]1C[C@@H]2CC[C@@H](C)[C@@](O)(O2)C(=O)C(=O)N2CCCC[C@H]2C(=O)O[C@H]([C@H](C)C[C@@H]2CC[C@@H](O)[C@H](OC)C2)CC(=O)[C@H](C)/C=C(\C)[C@@H](O)[C@@H](OC)C(=O)[C@H](C)C[C@H](C)/C=C/C=C/C=C/1C | 101 |
| Cc1nc(-c2ccccc2)c(-c2ccncc2)o1 | 88 |
| CC(=O)c1ccc(N2CCOCC2)cc1O | 85 |
| Cc1nc2cc3nc(-c4cccs4)cnc3cc2n1C | 105 |
| Nc1n[nH]c2nnc(-c3c(-c4ccccc4)nn4ccccc34)cc12 | 74 |
| CCN(CC)CCCCN1c2ccccc2Oc2ccc(Cl)cc21 | 102 |
| Cn1cnc2cc3c(Nc4cccc(Br)c4)ncnc3cc21 | 94 |
| CO[C@H]1[C@@H](OC)C[C@H](C)[C@@H](OC)C2=CC(=O)C=C(NC(=O)/C(C)=C/C=C/[C@H](OC)[C@@H](OC(N)=O)/C(C)=C/[C@@H]1C)C2=O | 90 |
| CN(C)c1ccc(/C=C2\C(=O)Nc3ccccc32)cc1 | 56 |
| COc1ccc(S(=O)(=O)N(CCO)c2ccccc2CN(C)C/C=C/c2ccc(Cl)cc2)cc1 | 41 |
| O=Nc1c(-c2c(O)[nH]c3ccccc23)[nH]c2ccccc12 | 13 |
| O=C1NC(=O)/C(=C/c2ccc3c(c2)OC(F)(F)O3)S1 | 72 |
| COc1cc2ncnc(N3CCN(C(=O)Nc4ccc(Oc5ccccc5)cc4)CC3)c2cc1OC | 97 |
| Oc1ccc(-c2nc(-c3ccc(F)cc3)c(-c3ccncc3)[nH]2)cc1 | 80 |
| N#Cc1cnc2cnc(NCc3cccnc3)cc2c1Nc1ccc(F)c(Cl)c1 | 46 |
| CNc1cc2c(Nc3cccc(Br)c3)ncnc2cn1 | 49 |
| O=C1NC(=O)c2cc(Nc3ccc(F)cc3)c(Nc3ccc(F)cc3)cc21 | 70 |

| SMILES | residual activity [%] |
| --- | --- |
| COc1cccc(-c2cc(=O)c3ccccc3o2)c1N | 77 |
| Cc1cccc(-c2[nH]c(C(C)(C)C)nc2-c2ccc3c(c2)OCO3)n1 | 90 |
| c1ccc(-c2n[nH]c3c2oc2ccccc23)cc1 | 64 |
| Ic1cccc(CSc2nnc(-c3ccncc3)o2)c1 | 68 |
| CO[C@@H]1[C@H](N(C)C(=O)c2ccccc2)C[C@H]2O[C@]1(C)n1c3ccccc3c3c4c(c5c6ccccc6n2c5c31)C(=O)NC4 | 10 |
| NC(=O)c1ccc2[nH]c(-c3ccc(Oc4ccc(Cl)cc4)cc3)nc2c1 | 96 |
| O=C1Nc2cc(Br)ccc2/C1=C1/Nc2ccccc2/C1=N\O | 32 |
| COc1cc2ncnc(Nc3ccc(Oc4ccccc4)cc3)c2cc1OC | 91 |
| CCOc1cc2ncnc(Nc3cccc(Br)c3)c2cc1OCC | 41 |
| O=c1cc(-c2cccc3c2Sc2ccccc2S3)oc(N2CCOCC2)c1 | 69 |
| c1ccc2c(-c3ccncc3)c[nH]c2c1 | 66 |
| Nc1cccc(-c2cc3c(Oc4cccc(O)c4)ncnc3[nH]2)c1 | 25 |
| Nc1nc(Nc2ccc(S(N)(=O)=O)cc2)nn1C(=S)Nc1c(F)cccc1F | 29 |
| CC(C)n1cnc2c(NCc3ccccc3)nc(NCCCO)nc21 | 74 |
| O=C1NC(=O)/C(=C\c2ccc3nccnc3c2)S1 | 62 |
| O=C(O)c1ccc2c3c1cccc3c(=O)n1c3ccccc3nc21 | 35 |
| COc1cc2ncnc(Nc3ccc(O)c(Br)c3)c2cc1OC | 37 |
